# Experimental data reported in PubChem BioAssay AID1671190 (National Center for Advancing Translational Sciences (NCATS), 2021).
# Among all 580,000 compounds or so, about 6,100 (1.1%) were called active. Where a call stands in place of a potency, no number is given. Inconclusive results (about 15%) are left out. Only a selection was taken, and actives are over-represented in it overall. A number with no mark means an inactive call. Calls follow the shape of the dose curve; as a rule, active = well fitted inhibition curve with a large enough effect; inconclusive = small, poorly fitted or top-dose-only effect, or another doubt; inactive = no such curve, though single readings can be large or run the other way.
# Molecular target: Polyunsaturated fatty acid lipoxygenase ALOX12 (Homo sapiens) (UniProt P18054)
# Sequence (P18054 whole entry, looked up): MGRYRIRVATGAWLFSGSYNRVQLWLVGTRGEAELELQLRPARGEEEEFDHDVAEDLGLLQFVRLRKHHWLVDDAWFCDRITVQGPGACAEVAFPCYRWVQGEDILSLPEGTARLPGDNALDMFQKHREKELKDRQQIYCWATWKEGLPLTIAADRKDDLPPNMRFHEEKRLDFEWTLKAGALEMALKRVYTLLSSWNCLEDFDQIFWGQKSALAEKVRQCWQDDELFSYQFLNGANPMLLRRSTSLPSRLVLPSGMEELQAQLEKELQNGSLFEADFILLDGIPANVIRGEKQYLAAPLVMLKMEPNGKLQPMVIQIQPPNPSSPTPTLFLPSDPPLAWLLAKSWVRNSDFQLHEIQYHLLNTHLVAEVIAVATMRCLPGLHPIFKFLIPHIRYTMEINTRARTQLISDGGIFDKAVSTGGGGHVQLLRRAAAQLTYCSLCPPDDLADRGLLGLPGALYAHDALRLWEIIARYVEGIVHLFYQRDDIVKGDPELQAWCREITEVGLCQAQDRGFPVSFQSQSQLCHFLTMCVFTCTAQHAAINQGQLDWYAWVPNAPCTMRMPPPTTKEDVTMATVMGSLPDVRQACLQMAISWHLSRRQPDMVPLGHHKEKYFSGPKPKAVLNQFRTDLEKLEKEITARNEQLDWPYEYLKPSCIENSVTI
# Assay: Primary qHTS assay for inhibitors of human arachidonate 12S-lipoxygenase (ALOX12): Round 2
# Settings: purified 12hLO, xylenol orange hydroperoxide absorbance; series mostly up to 108 µM
# Text: Assay Provider: Theodore R. Holman Ph.D. University of California, Santa Cruz, California Human lipoxygenase 12hLO is a member of the closely related lipoxygenase family of enzymes which catalyze the site-specific oxidation of arachidonic acid to various hormone precursor molecules and as such is a candidate for drug development in a variety of disease areas, such as cancer and inflammation. Inhibition of 12hLO activity was screened by utilizing arachidonic acid as a substrate. The extent of hydroperoxide product formation was measured by a secondary chromogenic reaction in which xylenol orange (XO, Sigma-Aldrich, cat. number 39,818-7) reacts with the ferric ions produced from the reaction between the hydroperoxide and ferrous ions. The Fe (III)-XO complex is characterized with red-shifted absorbance at 560 nm. A purified preparation of human 12hLO was supplied by Dr. Holman laboratory, University of California, Santa Cruz.
# PROTOCOL TABLE SEQUENCE No. (e.g., 1, 2, 3, etc.); […] (e.g., Cells, Incubation, Reagent, etc.); VALUE; DESCRIPTION 1; Enzyme; 3 uL; 150 nM 12hLO enzyme solution dispensed in 1536-well Greiner black, clear bottom plates. 2; Compound; 23 nL; compounds and controls were added. 3; Incubate; 15 min; room temperature. 4; Substrate; 1 uL; 40 uM arachidonic acid (final concentration). 5; Incubate; 30 min; room temperature. 6; Reagent; 4 uL; Fe-XO solution was added to each well. 7; Incubation; 30 min; room temperature 8; Detector; absorbance; Read 1 at 405 nm absorbance using ViewLux (Perkin-Elmer) CCD imager. 9; Detector; absorbance; Read 2 at 573 nm absorbance using ViewLux (Perkin-Elmer) CCD imager. NOTES (numbers refer to sequence above) 1; 150 nM 12hLO (final concentration) in buffer solution (25 mM Hepes, 0.01% Triton X-100, pH 7.0) was dispensed in columns 1, 2, 5-48. Column 1 is neutral (100% activity). Buffer only was dispensed in columns 3 and 4 as no enzyme negative controls. The plates were covered with metal lids with gas-exchange holes. 2; Compounds were pin transferred via a Kalypsys Pin Tool (Wako USA) in column 5-48. Control compound was transferred in column 2, titration of nordihydroguaiaretic acid (NDGA, Sigma-Aldrich, N5023) with top concentration of 20 mM in DMSO then 1:3 dilution in duplicate. Dilution factor of 23 nL into 4 uL final assay volume. 3; Covered assay plates were incubated for 15 min at room temperature. 4; Substrate was added to start the reaction; 40 uM arachidonic acid (Sigma-Aldrich, St. Louis, MO) was dispensed throughout the plate. 6; Chromogenic detection reagent solution (divalent iron/xylenol orange, Fe-XO) was added to each well: 200 uM xylenol orange, 300 uM ferrous ammonium sulfate prepared freshly in 50 mM sulfuric acid. 8, 9; Two absorbance readouts were obtained at 405 nm and at 573 nm using a ViewLux high-throughput CCD plate imager (Perkin-Elmer). The 573 to 405 (Read 2 / Read 1) absorbance ratio was used to compute reaction progress.
# Potency is read from the fitted curve at half-maximal effect.
SMILES,Potency,"activity change, negative = inhibition"
O=c1oc2ccccc2c(O)c1C(c1ccccc1O)c1c(O)c2ccccc2oc1=O,inactive,–
Cn1nc(-c2cccs2)cc1[C@H]1CN2CC[C@H]1C[C@@H]2CNC(=O)Nc1ccccc1,inactive,–
COc1cc2c(cc1OCc1ccccc1)NC(=O)C21CCN(CCC(C)C)CC1,inactive,–
Cc1noc(C(C)N2CCN(C(=O)Cc3ccccc3)CC2)n1 (stereo not given),inactive,–
COc1cc2c(cc1Oc1cccc(N(C)C)c1)NC(=O)C21CCN(CCC(C)C)CC1,inactive,–
CCOCCc1c(O)[nH]c(=S)[nH]c1=O,14.1 µM (active),–
CC(C)C(=O)N1CCC2(CC1)NCc1ccccc1-n1ccnc12,inactive,–
Cc1ccc(-n2c(/C=C/c3cccc(C(F)(F)F)c3)nc3ccccc3c2=O)cc1,inactive,–
C=CCN(C)C[C@H]1CN2CC[C@H]1C[C@@H]2CNC(=O)Nc1cccc(SC)c1,inactive,–
COc1ccc(CC(=O)N2C[C@@H]3CC[C@H](C2)N(CC2CCC2)C3)c(OC)c1,inactive,–
c1cncc(CNC2=NCCC2)c1,inactive,–
Cc1ccc2c(n1)N(C)[C@H](CO)CCN(C1CCCC1)C2,inactive,–
Cc1cc(C)c2[nH]c(C(=O)N3CCC(C#N)(c4ccccc4)CC3)c(C)c2c1,inactive,–
COc1ccc(/C=C\[N+](=O)[O-])c(OC)c1,inactive,–
O=C(NCc1ccccc1)[C@H]1CN2CCC1C[C@@H]2Cn1cc(-c2ccc(F)cc2)nn1 (stereo not given in full),inactive,–
O=c1c2ccccc2nc(/C=C/c2ccco2)n1-c1ccccc1O,35.5 µM (active),–
COc1ccc(-c2cc([C@H]3CN4CC[C@H]3C[C@@H]4COC(=O)NC(C)C)nc(C)n2)cc1,inactive,–
Cc1ncc2c(n1)C[C@@H]1CC[C@H]2N1S(=O)(=O)c1ccc(F)cc1,inactive,–
COc1cc2c(cc1Oc1cccc(N(C)C)c1)NC(=O)C21CCN(c2cnccn2)CC1,inactive,–
OC(CNC1CCCCC1)c1ccccc1 (stereo not given),inactive,–
Cc1cc(N2CCNC[C@@H]2C)ccc1N1CC[C@H](O)C1,44.7 µM (active),–
COc1ccccc1-c1ccc(N2CC3CC(C2)c2cccc(=O)n2C3)nn1 (stereo not given),inactive,–
CC(CNc1ccc([N+](=O)[O-])c2cnccc12)c1ccccc1 (stereo not given),inactive,–
c1ccc2sc(SNC3CCCCC3)nc2c1,28.2 µM (active),–

SMILES,Potency,"activity change, negative = inhibition"
Cc1ncoc1C(=O)NCC1=C(c2cccc3ccccc23)C[C@@H]2CC[C@H]1N2Cc1ccco1,inactive,–
Cn1nc(-c2ccc(F)cc2)cc1[C@H]1CN2CC[C@H]1C[C@@H]2CNCc1ccccn1,inactive,–
COc1ccc(CC(=O)N2CCN(CC(=O)NC(N)=O)CC2)cc1,inactive,–
c1ccc2sc(N3CCNCC3)nc2c1,inactive,–
COc1cccc(N2C(=O)NC(=O)/C(=C\c3ccc([N+](=O)[O-])s3)C2=O)c1,44.7 µM (active),–
C#C[C@H]1CN2CC[C@H]1C[C@@H]2COC(=O)Nc1cc(OC)cc(OC)c1,50.1 µM (active),–
Cc1ccc(C(c2c(O)c3ccccc3oc2=O)c2c(O)c3ccccc3oc2=O)cc1,12.6 µM (active),–
CCC(CC)c1cc([C@H]2CN3CC[C@H]2C[C@@H]3CNS(=O)(=O)Cc2ccccc2)nc(-c2ccncc2)n1,inactive,–
O=C1CC2CCN(Cc3cccnc3)CC2CCN1 (stereo not given),–,6.21% [at 12.5 µM]
COc1cc2c(cc1OC1CCCC1)NC(=O)C21CCN(c2nccs2)CC1,inactive,–
Cc1cc(C)cc(CN2CCC3(CCNCC3)C2)c1,inactive,–
CN(C)C(=O)Oc1ccc2c(=O)c(-c3ccc(Br)cc3)c(C(F)(F)F)oc2c1,inactive,–
O=C(c1ccc2c(c1)CCO2)N1C[C@@H](c2ccc(F)cc2)[C@@H]2[C@H]1C1CCN2CC1,inactive,–
C#C[C@H]1CN2CC[C@H]1C[C@@H]2CNC(=O)C1CC1,inactive,–
CCC(=O)c1ccc(OCC(=O)N2CCN(CC(=O)Nc3ccc(C)cc3)CC2)cc1,inactive,–
O=c1c2ccccc2nc(/C=C/c2ccc(F)cc2)n1-c1ccccc1O,inactive,–
COc1ccccc1-c1cc([C@H]2CN3CC[C@H]2C[C@@H]3CNCc2cccc(C#N)c2)n(C)n1,inactive,–
O=C(Nc1ccccc1)[C@H]1CN2CCC1C[C@@H]2Cn1cc(CO)nn1 (stereo not given in full),inactive,–
Cc1nc(C)c(C(=O)N2[C@H]3CC[C@@H]2c2cnc(-c4ccccc4)nc2C3)s1,inactive,–
C[S+](=O)([O-])N1CCC2(CC1)CC(c1cccnc1)=NO2,–,5.92% [at 6.33 µM]
C=C(C)C1(CCCC)C(=O)NC(=S)NC1=O,44.7 µM (active),–
COC(=O)c1ccc(NC(=O)N2[C@H]3CC[C@@H]2c2cnc(-c4ccc(F)cc4)nc2C3)cc1,inactive,–
ClCc1cccnc1,11.2 µM (active),–
Cc1noc(C)c1CC(=O)N1[C@H]2CC[C@@H]1c1cnc(-c3ccccc3)nc1C2,inactive,–

SMILES,Potency,"activity change, negative = inhibition"
COC(=O)[C@@H]1[C@@H](CO)[C@@H]2Cn3c(ccc(Br)c3=O)[C@H]1N2C(=O)c1cnccn1,inactive,–
COc1ccc(N2C(=O)/C(=C/c3ccco3)C(=O)NC2=S)cc1,8.91 µM (active),–
C=CCN(CC=C)C(=O)Nc1ccc(OCC)cc1,inactive,–
CC(C)(C)c1nc(CN2CCC3(CC2)C(=O)Nc2ccccc23)no1,inactive,–
COc1cc2c(cc1-c1ccncc1)NC(=O)C21CCN(C(C)=O)CC1,inactive,–
COc1ccc(-c2cc3c(cc2OC)C2(CCN(C(C)=O)CC2)C(=O)N3)cc1OC,inactive,–
O=C(Cc1ccccc1)N1[C@H]2CC[C@@H]1c1cnc(-c3ccc(F)cc3)nc1C2,inactive,–
CN(Cc1ccccc1)C[C@H]1CN2CC[C@H]1C[C@@H]2CNC(=O)Nc1ccsc1,inactive,–
O=C1NC(=O)N(c2ccccc2)C(=O)/C1=C/c1ccc([N+](=O)[O-])s1,39.8 µM (active),–
COC(=O)C1=C(c2ccc3ccccc3c2)C[C@@H]2CC[C@H]1N2C(=O)NCCO,inactive,–
O=[S+]1([O-])NC2(CCN(CC3CCOCC3)C2)COc2ccncc21 (stereo not given),–,3.45% [at 6.33 µM]
N#Cc1cccc(NC(=O)NC[C@H]2C[C@@H]3CCN2C[C@@H]3CN2CCN(c3ncccn3)CC2)c1,inactive,–
CC(=O)NCC1=C(c2ccc3ccccc3c2)C[C@@H]2CC[C@H]1N2Cc1ccco1,28.2 µM (active),–
COc1nc2c(cc1CNC(=O)C1C(C)(C)C1(C)C)C(=O)N(C1CCCC1)C2,inactive,–
COc1cccc(Nc2cc3c(cn2)CN(C)CCN3C)c1,inactive,–
Cc1nn(Cc2ccccc2Cl)c(Cl)c1C(=O)OC(C(=O)NC(N)=O)C(C)C (stereo not given),inactive,–
CCC(=O)CC(c1ccc([N+](=O)[O-])cc1)c1c(O)c2ccccc2oc1=O (stereo not given),inactive,–
C=CCN1C(=O)NC(=O)/C(=C/c2ccc(OCC(=O)Nc3ccc(C)cc3)cc2)C1=O,39.8 µM (active),–
CCOC(=O)c1c(C)n(Cc2ccccc2Cl)c2ccc(O)cc12,20 µM (active),–
Cc1nc(-c2ccc(N(C)C)cc2)cc([C@H]2CN3CC[C@H]2C[C@@H]3CNC(=O)C2CCC2)n1,inactive,–
CC1CNCCN1c1ccc(Cl)cc1 (stereo not given),inactive,–
c1cncc(CNCCc2c[nH]c3ccccc23)c1,inactive,–
